# Bioassay records: PubChem BioAssay, several laboratories
# Shown are actives, neighbours in structure and some others; about 3.5% of the full set was active somewhere.
# PG9 binder = binds the HIV-1 gp120 antibody PG9 | TR-FRET gp120-PG9 antibody binding | inhibition, % at 6.7 µM | hit rate 0.43% among 360,000 | AID 624416; in the data active = inhibition above about 8.5%
# UHRF1 MBD2 ctr = human UHRF1 methylated DNA binding inhibitors | UHRF1 binding to methylated oligo, TR-FRET | hit rate 0.75% among 370,000 | inhibition, % at 4.4 µM | AID 687016 | Q96T88; in the data active = inhibition above about 21%;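 note: UHRF1 SRA domain binding a hemimethylated CpG hairpin DNA probe; 0% = median of test compound wells and 100% = reference inhibitor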
# DNMT1 block = blocks human DNA methyltransferase DNMT1; P26358; DNMT1 molecular beacon, Hinp1I cleavage, fluorescence; inhibition (reported as % activation of signal), % at 10 µM; hit rate 0.83% among 360,000; in the data active = inhibition above about 50%
# MBD2 DNA inh = MBD2-methylated oligo binding inhibition; TR-FRET, MBD2 binding to methylated oligonucleotide; Q9UBB5; inhibition, % at 4.4 µM; hit rate 0.31% among 370,000; in the data active = inhibition above about 13%
# Target sequence (Q9UBB5 whole entry, looked up): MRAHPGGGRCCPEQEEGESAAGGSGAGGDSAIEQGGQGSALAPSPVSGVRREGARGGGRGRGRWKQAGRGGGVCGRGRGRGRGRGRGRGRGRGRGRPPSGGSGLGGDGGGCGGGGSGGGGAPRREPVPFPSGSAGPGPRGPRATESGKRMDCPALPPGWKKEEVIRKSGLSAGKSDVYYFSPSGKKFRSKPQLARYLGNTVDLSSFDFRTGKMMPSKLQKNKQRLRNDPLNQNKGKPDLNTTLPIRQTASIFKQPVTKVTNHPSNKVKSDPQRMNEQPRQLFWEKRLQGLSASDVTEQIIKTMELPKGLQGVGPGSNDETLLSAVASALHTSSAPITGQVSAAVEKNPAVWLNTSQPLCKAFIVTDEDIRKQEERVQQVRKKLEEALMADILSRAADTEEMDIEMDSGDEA
# rCAG RNA binder = r(CAG) repeat RNA binding. TO-PRO-1 dye displacement fluorescence. hit rate 1.3% among 370,000. inhibition, % at 3 µM;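 active = inhibition above the plate cutoff, the mean of all test compounds on that plate plus 3 SD, cut at about 35% in these data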;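 note: 0% = DMSO alone and 100% = 100 µM mitoxantrone as full dye displacement; higher means more dye released from RNA so lower well fluorescence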
# LEDGF integ inh = blocks HIV-1 LEDGF/p75-dependent DNA integration. hit rate 0.64% among 370,000. inhibition, % at 3.7 µM. TR-FRET IN-LEDGF/p75 DNA integration, Eu/Cy5;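 active = inhibition above the screen-wide mean plus 3 SD, cut at about 13% in these data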;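 note: signal is the Cy5 over europium emission ratio at 671 and 618 nm; 0% = plate median of compound wells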
# rCAG bind conf = r(CAG) RNA repeat binding, confirmation. AID 652065. hit rate 70% among 4,300. shares compounds with rCAG RNA binder. inhibition, % at 3 µM. TO-PRO-1 dye displacement fluorescence;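 active = inhibition above a per-plate cutoff, the mean inhibition of sample wells plus 3 SD, cut at about 35% in these data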;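 note: loss of TO-PRO-1 fluorescence as compound displaces dye from 1x1 AA loop RNA; 0% = DMSO only wells and 100% = 100 µM mitoxantrone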
# DNA CAG counter = DNA CAG dye complex inhibition counter-screen | d(CAG) DNA oligo TO-PRO-1 dye displacement, fluorescence | shares compounds with rCAG RNA binder | hit rate 94% among 4,300 | inhibition, % at 3 µM;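 active = inhibition above its plate's cutoff, the mean test-well inhibition plus 3 SD, cut at about 4.8% in these data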;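 note: 0% = DNA dye mix with DMSO and 100% = 100 µM mitoxantrone; hits displace the dye from DNA and so lower well fluorescence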
# Numbers without * were called inactive; . = no result shown.
SMILES,PG9 binder,UHRF1 MBD2 ctr,DNMT1 block,MBD2 DNA inh,rCAG RNA binder,LEDGF integ inh,rCAG bind conf,DNA CAG counter
COc1cccc(/C=C2\SC(=S)N(NS(=O)(=O)c3ccc(C)cc3)C2=O)c1OC,-2,-3,1,-7,75*,9,66*,28*
COc1ccc2[nH]c(O)c(N=NC(=O)c3ccc(NS(=O)(=O)c4cccs4)cc3)c2c1,0,4,23,1,36*,-1,57*,25*
O=C(O)c1ccc(Cl)c(S(=O)(=O)Nc2ccccc2C(=O)Nc2ccc(Cl)cc2)c1,-2,-1,-6,-3,45*,8,46*,17*
COC(=O)c1ccc(COc2ccccc2/C=C/C(=O)c2ccc(OCC(=O)O)cc2)cc1,-1,4,2,10,56*,1,64*,24*
COc1ccccc1-c1noc2ncnc(Nc3cccc(C)c3C)c12,-2,1,8,3,-6,-3,.,.
CCC(Oc1ccccc1)C(=O)Nc1ccc(S(=O)(=O)Nc2cnc3ccccc3n2)cc1 (configuration not stated),2,-1,-1,-5,58*,2,46*,13*
CCOc1ccc(OCC(=O)Nc2ccc(S(=O)(=O)Nc3cc(C)nc(C)n3)cc2)cc1,0,0,-4,4,17,0,.,.
CCC(Sc1nccn1C)C(=O)Nc1nnc(C)s1 (configuration not stated),1,0,5,2,2,-7,.,.
O=c1[nH]c2ccc(S(=O)(=O)N3CCN(c4ccccc4F)CC3)cc2s1,0,0,-6,4,35*,-5,22,5.2*
CC(=O)COc1ccc2oc(=O)cc(-c3cc4ccccc4o3)c2c1,0,3,-4,4,22,1,.,.
O=C(NCCc1ccccc1)OCc1cn(Cc2ccccc2C(F)(F)F)nn1,.,1,.,-3,-2,-3,.,.
Oc1cccc(/C=N/Nc2ncnc3c2ncn3Cc2ccccc2)c1,1,-3,-5,0,4,-2,.,.
CCOc1ccc(/C=N/N2CCN(Cc3ccccc3)CC2)cc1,0,0,-5,-5,-4,6,.,.
COc1ccc(CSc2ccc(S(=O)(=O)N3CCCC3)cn2)cc1F,0,0,-3,-6,3,2,.,.
CC1=Nc2ccccc2/C1=C\c1nc(-c2ccccc2)oc1O,-1,-1,-12,-2,60*,-2,37*,17*
Cc1cc(C(O)c2ncc(-c3ccc(Cl)cc3)[nH]2)ccc1F (configuration not stated),0,0,-2,-2,2,0,.,.
CC1CC(C)CN(C(=O)c2cccc(S(=O)(=O)Nc3cc(C(F)(F)F)ccc3Cl)c2)C1 (configuration not stated),-1,-3,0,-3,71*,3,66*,27*
[O-][n+]1c(/C=C/c2ccccc2)ccc2ccccc21,0,-2,11,-4,-2,-1,.,.
CCCCCCCC/C=C\CCCCCCCC(=O)NCCc1ccc(O)c(O)c1,-2,2,-11,2,47*,-6,21,7.2*
CS(=O)(=O)NNC(=O)Cn1nnc(-c2cc(C(F)(F)F)cc(C(F)(F)F)c2)n1,-1,-2,8,-1,5,4,.,.
N=C1/C(=C\c2ccc(SCc3ccccc3)o2)C(=O)N=C2SC(CC(=O)N3CCOCC3)=NN12,1,0,10,-2,71*,-3,68*,30*
CCOc1ccc(CCNC(=O)c2ccc3c(=O)[nH]c4c(C(=O)NC(C)C)sc(=S)n4c3c2)cc1,-2,0,-11,3,14,-2,.,.
Cc1ccc(CNC(=O)C2CCN(S(=O)(=O)c3c(C)noc3/C=C/c3ccco3)CC2)cc1,-2,0,-11,-2,20,6,.,.
